Screens: PubChem, several laboratories
PLK1 kinase inh: human PLK1 kinase inhibitors, primary screen, biochemical, TR-FRET | Serine/threonine-protein kinase PLK1 (Homo sapiens), P53350 | AID 619, 2007 | actives 0.53% (n = 97,000) | inhibition, % at 10 µM | recombinant PLK1 kinase, TR-FRET peptide phosphorylation;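 active = inhibition of 50% or more in the single-concentration screen; inactive = inhibition below 50%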;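 also: 0% = DMSO max control and 100% = H-89 dihydrochloride min control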
PLK1 PBD inh: Plk1 polo box domain binding inhibitors, primary screen, biochemical, fluorescence polarization; actives 0.13% (n = 97,000); AID 693, 2007; Plk1 PBD phosphopeptide binding; Serine/threonine-protein kinase PLK1 (Homo sapiens), P53350; inhibition, %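 (tested at about 20 µM)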; in the data active = inhibition above about 34%, passing the limit was not always enough
CYP2C9 inh: blockers of cytochrome P450 2C9 activity – biochemical, luminescence, ADME assay, primary screen; P11712; AID 777, 2007; inhibition, % at 5 µM; actives 20% (n = 96,000); CYP2C9 Supersomes, luciferin-H conversion;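 active = blocking of liver enzyme CYP2C9 beyond about 50% at 5 µM, limit read from the data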
CYP2C9 act: human CYP2C9 activators, primary screen, biochemical, luminescence; Cytochrome P450 2C9 (Homo sapiens), P11712; recombinant CYP2C9, luciferin-H conversion; active compounds read high; factor 1 = untreated enzyme, 0 = blocked; activation factor at 5 µM; actives 1.4% (n = 96,000); AID 1024, 2008;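 active = activation factor of 2 or more for CYP2C9 at a 5 µM dose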;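 also: 0 = sulfaphenazole-blocked wells and 1 = vehicle-only wells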
CYP2C19 inh: blockers of cytochrome P450 2C19 activity – biochemical, luminescence, ADME assay, primary screen. CYP2C19 Supersomes, luciferin-H EGE luminescence, 30 min. inhibition, % at 5 µM. AID 778, 2007. P33261. actives 21% (n = 96,000);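 active = CYP2C19 inhibition above a set limit at 5 µM in the primary screen, cut at about 50% in these data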;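 also: plate controls were negative control wells for no effect and 2.5 mM tranylcypromine positive control for full effect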
Target sequence (P33261 whole entry, looked up): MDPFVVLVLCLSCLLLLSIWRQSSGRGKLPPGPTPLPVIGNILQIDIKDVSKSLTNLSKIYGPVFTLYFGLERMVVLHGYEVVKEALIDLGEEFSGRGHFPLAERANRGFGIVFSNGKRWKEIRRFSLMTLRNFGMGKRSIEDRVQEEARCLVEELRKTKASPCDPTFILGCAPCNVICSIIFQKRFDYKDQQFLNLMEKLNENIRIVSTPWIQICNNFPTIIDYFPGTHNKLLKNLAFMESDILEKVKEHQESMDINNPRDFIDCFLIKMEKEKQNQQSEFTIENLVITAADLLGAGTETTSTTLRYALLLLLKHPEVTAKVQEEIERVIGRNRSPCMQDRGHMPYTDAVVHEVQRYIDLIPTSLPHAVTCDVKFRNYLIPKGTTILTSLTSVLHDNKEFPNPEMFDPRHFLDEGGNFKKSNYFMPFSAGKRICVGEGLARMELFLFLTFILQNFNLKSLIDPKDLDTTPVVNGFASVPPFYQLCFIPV
CYP2C19 act: human CYP2C19 activators, primary screen, biochemical, luminescence; Cytochrome P450 2C19 (Homo sapiens), P33261; recombinant CYP2C19, luciferin-H EGE luminescence; active compounds read high; 0 = fully inhibited enzyme, 1 = untreated enzyme; activation factor at 5 µM; 96,000 tested, under 10 active; AID 1025, 2008;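 active = activation factor of at least 2 at 5 µM in the primary screen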;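 also: 0 = wells with 2.5 mM tranylcypromine and 1 = vehicle-only wells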
* hit, by the source's call; x = not tested or not shown. The list is not random: actives were taken first. Their share in the collection is about 28%.

SMILES	PLK1 kinase inh	PLK1 PBD inh	CYP2C9 inh	CYP2C9 act	CYP2C19 inh	CYP2C19 act
Cc1cc(NC(=O)Cn2c(C)nc3ccccc3c2=O)ccc1Br	0.4	-3.3	60.1*	0.4	38.4	0.6
Cc1c(C(=O)Nc2ccccn2)oc2ccccc12	x	x	30.5	0.7	34.0	0.7
COc1cc(/C=C2\SC(c3ccc(C)cc3)=NC2=O)cc(OC)c1O	-13.3	-21.2	81.7*	0.2	70.7*	0.3
COc1cc(NC(=O)c2cc3nc(-c4ccccc4)cc(-c4ccccc4)n3n2)cc(OC)c1OC	-17.4	-14.0	64.5*	0.4	33.0	0.7
COCCNS(=O)(=O)c1cc(-c2nn(C)c(=O)c3ccccc23)ccc1C	-12.5	0.9	69.9*	0.3	57.1*	0.4
CSc1nsc(SC)c1NC(=O)OCCc1ccccn1	-13.4	22.1	35.2	0.6	95.1*	0
CC(=O)c1cccc(NC(=O)N2CCCC2C(=O)Nc2cccc(C)c2)c1 (centres undefined)	3.8	-12.1	53.0*	0.5	45.0	0.6
O=C(Nc1ccccc1N1CCCCC1)c1ccc(F)cc1	-35.7	-20.7	-1.0	1	16.1	0.8
CCc1c(C(=O)Nc2cc(C)cc(C)c2)[nH]c(C)c1C(C)=O	-8.2	5.7	59.7*	0.4	44.3	0.6
O=C(Nc1ccccn1)C1COc2ccccc2O1 (centres undefined)	-8.0	0.5	x	x	x	x
O=c1[nH]c(-c2ccccc2O)nc2c1CCCC2	x	x	18.4	0.8	6.3	0.9
Cc1c(C(=O)NCc2ccccc2)oc2ccc(S(=O)(=O)N3CCC4(CC3)OCCO4)cc12	-9.9	9.5	54.6*	0.5	29.6	0.7
O=C(Cn1c(=O)n(Cc2ccco2)c(=O)c2c3c(sc21)CCCC3)Nc1ccccc1	-6.5	-9.2	79.8*	0.2	71.8*	0.3
O=C(CSc1nc2ccccc2c(=O)n1Cc1ccco1)N1CCCCCC1	-7.4	-5.2	94.6*	0.1	57.8*	0.4
CCOC(=O)c1sc(NC(=O)CN(CC)CC)c(C(=O)OCC)c1C	-3.4	-13.6	76.5*	0.2	19.8	0.8
CCOc1ccc(CCNC(=O)c2cc3ccccn3n2)cc1OCC	-9.0	-10.2	15.9	0.8	29.2	0.7
CC1CCN(S(=O)(=O)c2cccc(-c3cn4cc(Cl)ccc4n3)c2)CC1	-6.0	-6.5	61.3*	0.4	46.2	0.5
CC(C)C(=O)N(Cc1ccccc1)c1ccccn1	-5.1	9.9	-18.3	1.2	21.9	0.8
CCOc1cccc2sc(NC(=O)c3ccc(Br)s3)nc12	-8.2	-13.3	23.9	0.8	-7.4	1.1
CC(=O)CSc1nnc(NC(=O)CCc2ccccc2)s1	-23.9	26.1	29.3	0.7	21.1	0.8
CCCOC(=O)c1ccc(NC(=O)c2cc(OC)c(OC)c(OC)c2Br)cc1	-9.4	10.4	65.0*	0.3	74.4*	0.3
COc1ccc(-c2nc3cnccn3c2Nc2ccc3c(c2)OCO3)cc1	x	x	87.4*	0.1	87.6*	0.1
Cc1n[nH]c(C)c1CCc1nc2c3ccccc3nc(SCC(N)=O)n2n1	-6.9	15.8	17.3	0.8	-5.8	1.1
COc1ccc(CCNC(=O)CCNS(=O)(=O)c2ccc3c(c2)CCN3C(C)=O)cc1OC	x	x	61.1*	0.4	8.6	0.9
Cc1ccc(NC(=O)Cn2cccc2)c(C)c1	-13.8	-4.2	0.3	1	71.2*	0.3
SMILES	PLK1 kinase inh	PLK1 PBD inh	CYP2C9 inh	CYP2C9 act	CYP2C19 inh	CYP2C19 act
CCOCCCNC(=O)c1cc2c(-c3ccc(Cl)cc3)nn(C)c2s1	-10.1	-4.4	48.8	0.5	61.3*	0.4
COC(=O)c1ccc(OC(=O)C2CC(=O)N(c3ccc(C)cc3C)C2)cc1 (centres undefined)	-13.2	2.2	-4.6	1	4.1	1
CCCn1c(=O)[nH]c(=O)c2c1nc(-c1ccccc1OC(F)F)n2CCOC	-3.9	-6.1	16.0	0.8	19.6	0.8
CC(C)N(C(=O)C(F)(F)F)C(C(=O)NC1CCCCC1)c1ccncc1 (centres undefined)	-13.5	-6.2	x	x	x	x
C#CCN1C(=O)C(O)(CC(=O)c2cccc(OC)c2)c2ccccc21 (centres undefined)	-7.7	31.3	-0.7	1	32.7	0.7
CCc1nc(Sc2nc(C)cc(C)n2)c2oc3ccccc3c2n1	-10.0	26.2	63.4*	0.4	80.5*	0.2
Cc1ccc(C2N(C)c3ccccc3-c3nc4ccccc4n32)o1 (centres undefined)	-1.7	4.3	92.6*	0.1	86.9*	0.1
O=C(Nc1ccc2c(c1)OCO2)c1ccncc1	13.8	-6.7	18.6	0.8	53.1*	0.5
O=C(c1ccccc1Nc1ccc(SC(F)F)cc1)N1CCCCCC1	-4.0	15.3	59.6*	0.4	84.3*	0.2
NC(=O)Nc1ccc(Oc2c(F)c(F)c(F)c(F)c2F)cc1	x	x	31.0	0.7	30.5	0.7
CC(=O)Nc1ccc(S(=O)(=O)NCc2ccc(C(=O)NCc3ccc4c(c3)OCO4)cc2)cc1	-6.1	2.5	x	x	x	x
Fc1ccccc1CSc1nnc(Cn2cnc3ccccc32)n1-c1ccccc1	-12.9	-2.4	32.1	0.7	83.3*	0.2
CCOC(=O)N1CCN(CC(O)c2ccc3cc[nH]c3c2)CC1 (centres undefined)	-17.5	-19.1	4.2	1	95.6*	0
COC(=O)/C(=C\Nc1ccccc1N)c1ncc(C(F)(F)F)cc1Cl	-11.3	-9.4	8.1	0.9	32.2	0.7
COc1ccc(C2CC(c3cccc(OC)c3)n3nc(N)nc3N2)cc1 (centres undefined)	x	x	9.3	0.9	13.3	0.9
O=C(CC(=O)NC1CCCCC1)N/N=C/c1cccc2ccccc12	-5.4	-10.2	-2.3	1	6.3	0.9
CCc1cc(/C(Cc2csc(C)n2)=N/O)c(O)cc1O	-1.3	-11.7	31.1	0.7	55.6*	0.4
Cc1ccc(-c2cc(C(=O)N3CCN(C(=O)c4ccco4)CC3)no2)cc1	-7.5	-6.6	53.6*	0.5	78.5*	0.2
Cc1cccc(Cn2c(=O)n(Cc3ccco3)c(=O)c3ccccc32)c1	-4.4	-33.4	62.5*	0.4	9.0	0.9
O=C(CNC(=O)c1ccccc1)NC1(C(=O)NC2CCCC2)CCCCC1	-3.6	-3.0	4.3	1	8.9	0.9
